“And” between values parts separate entries of the source, which are not always exact repeats. Equal values may be shown once. Records with an inconclusive call do not appear. The source made the active and inactive calls. The call rests on the fitted dose curve; in most records, active means well fitted cell-killing curve with a large enough effect in the repeat runs; inconclusive means weak or mixed curves, or effect the other way; inactive means flat fitted curve, though single readings scatter.
assay: qHTS RealTime-Glo MT Cell Viability Assay in HEK293 cells - 40 hour (AID 1224874); conditions: RealTime-Glo luminescence; max response: hits give low values; further: nearly all actives have a fitted effect of over 50% in size
Text: U.S. Tox21 Program National Center for Advancing Translational Sciences [NCATS] NIH Chemical Genomics Center [NCGC] U.S. Environmental Protection Agency [EPA] National Institutes of Environmental Health Sciences [NIEHS] National Toxicology Program [NTP] U.S. Food and Drug Administration [FDA] Tox21 Assay Overview: Measure of cell viability is critical in the cell-base assay. Analysis of cell viability is necessary for the characterization of cell responses to cytotoxic drugs and environmental stress. A RealTime-Glo MT Cell Viability Assay to monitor cell viability in real time of continues cell culture during 40 hours of compound treatment was used to screen Tox21 10K library compounds in Hek293 cells. The RealTime-Glo MT Cell Viability Assay is a nonlytic, homogeneous, bioluminescent method to measure cell viability in real time using a simple, plate-based method. The assay involves adding NanoLuc luciferase and a cell-permeant prosubstrate to cells in culture. Viable cells reduce the proprietary prosubstrate to generate a substrate for NanoLuc luciferase. This substrate diffuses from cells into the surrounding culture medium, where it is rapidly used by the NanoLuc Enzyme to produce a luminescent signal. The signal correlates with the number of viable cells, making the assay well suited for cytotoxicity studies.
Tox21 Assay Protocol Summary: The mixture of Hek293 cell suspension and reagents were dispensed at 600cells/6 ul/well in 1536-well tissue culture treated black solid bottom plates using a Multidrop dispenser. After the assay plates were incubated at a 37 C/5% CO2 incubator for 5 hours, 23 nL of compounds dissolved in DMSO, positive and negative controls was transferred to the assay plate by a pintool work station. The plates were incubated at 37 C for 40 hours. The luminescence intensity were measured at 0h, 8h, 16h, 24h, 32h and 40h time points using ViewLux plate reader during compound treatment.
On the % scale 0 is the no-effect control and ±100 the full control effect; potency means the concentration at half of the fitted maximal effect.

Structure (SMILES) | max response | Potency
C1CS1 | 12% (inactive) | –
CCCCCCCCP(=O)(O)O | -9.79% (inactive) | –
O=C(O)C(F)(F)C(F)(F)C(F)(F)C(F)(F)C(F)(F)F | -1.16% (inactive) | –
COC(=O)Cc1ccccc1 | 7.1% (inactive) | –
c1ccc2c(c1)-c1cccc3cccc-2c13 | -7% (inactive) and -12.1% (inactive) | –
CCCCNC(=O)OCC#CI | – | 21.8 µM (active) and 24.5 µM (active)
N#CC(C#N)=Cc1ccc(O)c(O)c1 | -6.83% (inactive) | –
CCOP(=S)(S)OCC | 2.46% (inactive) | –
CNC(=O)Oc1cccc(N=CN(C)C)c1 | 7.04% (inactive) | –
O=C(O)C(O)C(O)C(=O)O (stereo not given) | -0.119% (inactive) | –
CCCCC#N | -2.33% (inactive) | –
O=P(OCC(Br)CBr)(OCC(Br)CBr)OCC(Br)CBr (stereo not given) | – | 27.9 µM (active)
CC(C)(C)c1ccc(CCOc2ncnc3ccccc23)cc1 | 3.46% (inactive) | –
C=CCc1ccccc1O | 7.74% (inactive) | –
C[C@]12C=CC3=C4CCC(=O)C=C4CC[C@H]3[C@@H]1CC[C@@H]2O | -25.8% (inactive) | –
C=CCN1C[C@H](C)N([C@H](c2ccc(C(=O)N(CC)CC)cc2)c2cccc(OC)c2)C[C@H]1C | – | 19 µM (active)
NC(=S)c1c(Cl)cccc1Cl | -2.31% (inactive) | –
CCCN(CCOc1c(Cl)cc(Cl)cc1Cl)C(=O)n1ccnc1 | – | 19.9 µM (active) and 27.5 µM (active)
CC(CC(C(N)=O)(c1ccccc1)c1ccccc1)N(C)C (stereo not given) | 3.65% (inactive) | –
O=C(NCNC(=O)NC1C(=O)NC(=O)N1CO)NC1C(=O)NC(=O)N1CO (stereo not given) | 4.4% (inactive) | –

Structure (SMILES) | max response | Potency
C[C@H]1[C@@H]2Cc3ccc(O)cc3[C@@]1(C)CCN2C | -5.05% (inactive) | –
CC(C)c1ccc(NC(=O)N(C)C)cc1 | 3.89% (inactive) | –
CCOC(=O)c1cn2nc(OP(=S)(OCC)OCC)cc2nc1C | – | 15.5 µM (active)
CC(C)OC(=O)Cc1ccccc1 | 5.49% (inactive) | –
c1ccc2c(c1)sc1ccccc12 | 0.709% (inactive) and -2.64% (inactive) | –
CCCBr | -3.27% (inactive) | –
CCOC(C(=O)OCCN(C)C)(c1ccccc1)c1ccccc1 | -21.4% (inactive) | –
CCC1(CCC(C)C)C(=O)NC(=O)NC1=O | -4.01% (inactive) | –
CCCCCCCCCCCCCCCl | 1.34% (inactive) | –
C[N+](C)(C)CC1CO1 (stereo not given) | 5.73% (inactive) | –
[Cl-].[Cl-].[Hg+2] | – | 2.45 µM (active)
CN1CC[C@]23c4c5ccc(O)c4O[C@H]2[C@@H](O)CC[C@H]3[C@H]1C5 | -1.3% (inactive) | –
CC(O)CN1CCN(CC(=O)[O-])CCN(CC(=O)[O-])CCN(CC(=O)[O-])CC1.[Gd+3] (stereo not given) | 3.85% (inactive) | –
CCCCCCCCCCCCN(C)C | -4.6% (inactive) | –
Cc1nc2ccccc2c(=O)n1-c1ccccc1Cl | – | 21.4 µM (active)
CC(Oc1cc(Cl)c(Cl)cc1Cl)C(=O)O (stereo not given) | 3.67% (inactive) | –
C[N+]1(CCC(C(N)=O)(c2ccccc2)c2ccccc2)CCCCC1 | 0.771% (inactive) | –
Nc1cccc2ccccc12 | -9.7% (inactive) and -1.99% (inactive) | –
CN1C[C@H](C(=O)N[C@]2(C)O[C@@]3(O)[C@@H]4CCCN4C(=O)[C@H](Cc4ccccc4)N3C2=O)C=C2c3cccc4[nH]cc(c34)C[C@H]21 | -10.8% (inactive) | –
CCC(C)(C)O | 6.83% (inactive) | –

— PubChem BioAssay (Tox21)
